Measurements published in PMC7862700, “An all-to-all approach to the identification of sequence-specific readers for epigenetic DNA modifications on cytosine”.

Assays:
Experiment in all cases: DAPPL (digital affinity profiling via proximity ligation, sequencing); 10 mM Tris-HCl pH 7.5, 50 mM NaCl, 1 mM DTT, 4% glycerol, room temperature, 30 min; GST-TFs on glutathione beads, 16-mer random dsDNA library, 0.1% formaldehyde crosslink after washing; high values mean tight binding
Conditions in all cases: protein: recombinant; tags: N-terminal GST; dsDNA, one strand shown
[1] = molecular target: T1, ERF (Homo sapiens, UniProt P50548 1-548)
T1 sequence: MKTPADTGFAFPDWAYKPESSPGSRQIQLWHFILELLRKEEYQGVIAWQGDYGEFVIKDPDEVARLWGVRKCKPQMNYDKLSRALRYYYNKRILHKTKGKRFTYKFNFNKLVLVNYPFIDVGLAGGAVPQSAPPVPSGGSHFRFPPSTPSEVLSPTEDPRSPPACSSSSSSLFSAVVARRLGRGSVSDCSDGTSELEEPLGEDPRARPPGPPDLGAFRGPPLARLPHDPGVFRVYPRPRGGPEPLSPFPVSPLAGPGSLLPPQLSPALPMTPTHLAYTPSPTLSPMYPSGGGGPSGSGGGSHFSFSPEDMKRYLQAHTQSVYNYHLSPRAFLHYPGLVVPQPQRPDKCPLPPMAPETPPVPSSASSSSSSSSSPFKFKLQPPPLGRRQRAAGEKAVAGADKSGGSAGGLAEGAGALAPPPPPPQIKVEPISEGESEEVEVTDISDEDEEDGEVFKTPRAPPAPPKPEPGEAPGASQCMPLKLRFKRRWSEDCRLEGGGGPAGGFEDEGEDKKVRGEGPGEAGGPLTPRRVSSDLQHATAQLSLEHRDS
How it was run: (§1)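 After expression in yeast as GST fusions, human transcription factors were bound to glutathione beads, DNA-barcoded and mixed with a tag-only sample. The pools were incubated with 200 nmole of a 16-mer random double-stranded DNA library in Tris/NaCl/DTT/glycerol buffer (30 min, room temperature), washed and crosslinked with 0.1% formaldehyde. Proximity ligation with BsaI/T4 ligase ran for 1 h at 37 °C, before PCR amplification and sequencing on an Illumina NextSeq500. Binding signal is a hexamer's read frequency for a factor divided by its frequency for the tag-only sample.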

[2] = molecular target: T2, ETV3L (Homo sapiens, UniProt Q6ZN32 1-361)
T2 sequence: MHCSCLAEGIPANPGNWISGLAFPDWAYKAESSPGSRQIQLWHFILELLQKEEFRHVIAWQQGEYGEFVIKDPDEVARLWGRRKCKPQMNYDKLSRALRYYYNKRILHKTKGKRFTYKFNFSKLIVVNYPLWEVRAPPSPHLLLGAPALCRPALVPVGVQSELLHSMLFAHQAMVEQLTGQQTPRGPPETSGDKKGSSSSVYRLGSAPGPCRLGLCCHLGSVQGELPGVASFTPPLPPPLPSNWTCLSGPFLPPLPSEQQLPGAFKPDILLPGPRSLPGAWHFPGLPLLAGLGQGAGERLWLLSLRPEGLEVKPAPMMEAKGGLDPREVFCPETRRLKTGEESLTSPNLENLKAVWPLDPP
How it was run: as §1

[3] = molecular target: T3, ETS2 (Homo sapiens, UniProt P15036 1-469)
T3 sequence: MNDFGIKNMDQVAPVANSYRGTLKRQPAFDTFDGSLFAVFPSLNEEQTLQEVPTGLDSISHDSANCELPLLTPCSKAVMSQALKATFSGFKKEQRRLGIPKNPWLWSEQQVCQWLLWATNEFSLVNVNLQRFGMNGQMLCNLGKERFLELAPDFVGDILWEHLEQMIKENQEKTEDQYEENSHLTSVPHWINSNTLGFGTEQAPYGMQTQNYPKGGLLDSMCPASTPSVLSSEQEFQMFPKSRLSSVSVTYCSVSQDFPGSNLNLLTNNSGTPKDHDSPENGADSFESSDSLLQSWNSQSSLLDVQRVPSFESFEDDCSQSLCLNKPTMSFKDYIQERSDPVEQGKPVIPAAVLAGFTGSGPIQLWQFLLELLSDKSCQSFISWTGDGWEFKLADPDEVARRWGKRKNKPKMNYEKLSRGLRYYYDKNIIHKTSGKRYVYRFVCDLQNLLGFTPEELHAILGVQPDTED
How it was run: as §1

[4] = molecular target: T4, SPDEF (Homo sapiens, UniProt O95238 1-335)
T4 sequence: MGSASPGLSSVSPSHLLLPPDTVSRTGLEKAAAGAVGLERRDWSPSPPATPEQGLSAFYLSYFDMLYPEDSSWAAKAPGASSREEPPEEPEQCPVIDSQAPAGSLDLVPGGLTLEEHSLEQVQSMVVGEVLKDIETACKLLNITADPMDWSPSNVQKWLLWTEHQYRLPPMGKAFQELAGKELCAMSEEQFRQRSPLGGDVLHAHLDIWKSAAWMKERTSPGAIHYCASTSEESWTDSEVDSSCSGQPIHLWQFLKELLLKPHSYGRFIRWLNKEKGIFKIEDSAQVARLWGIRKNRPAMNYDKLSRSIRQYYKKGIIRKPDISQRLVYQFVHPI
How it was run: as §1

[5] = molecular target: T5, ETV7 (Homo sapiens, UniProt Q9Y603 1-341)
T5 sequence: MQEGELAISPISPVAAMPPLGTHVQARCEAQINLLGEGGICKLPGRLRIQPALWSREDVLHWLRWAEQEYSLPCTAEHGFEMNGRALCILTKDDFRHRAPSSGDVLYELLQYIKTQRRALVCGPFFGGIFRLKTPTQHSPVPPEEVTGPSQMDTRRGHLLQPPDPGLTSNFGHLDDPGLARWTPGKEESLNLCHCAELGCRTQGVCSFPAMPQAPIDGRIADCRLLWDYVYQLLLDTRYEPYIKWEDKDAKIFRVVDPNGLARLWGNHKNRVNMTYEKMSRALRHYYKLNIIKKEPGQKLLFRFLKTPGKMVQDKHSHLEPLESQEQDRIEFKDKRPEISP
How it was run: as §1

[6] = molecular target: T6, ELF5 (Homo sapiens, UniProt Q9UKW6-2 1-255)
T6 sequence: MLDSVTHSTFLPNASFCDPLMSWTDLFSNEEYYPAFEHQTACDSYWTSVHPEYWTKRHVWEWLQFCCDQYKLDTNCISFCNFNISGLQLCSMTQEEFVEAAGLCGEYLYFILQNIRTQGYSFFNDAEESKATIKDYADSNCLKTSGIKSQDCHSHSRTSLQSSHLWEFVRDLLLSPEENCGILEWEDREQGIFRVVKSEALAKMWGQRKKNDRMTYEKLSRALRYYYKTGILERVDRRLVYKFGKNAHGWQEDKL
How it was run: as §1

[7] = molecular target: T7, ETV3 (Homo sapiens, UniProt P41162-2 1-143)
T7 sequence: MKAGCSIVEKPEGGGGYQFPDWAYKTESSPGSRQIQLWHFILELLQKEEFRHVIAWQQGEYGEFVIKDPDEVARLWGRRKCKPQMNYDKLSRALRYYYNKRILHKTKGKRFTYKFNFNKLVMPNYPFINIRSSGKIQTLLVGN
How it was run: as §1

[8] = molecular target: ETV6 (Homo sapiens, UniProt P41212 1-452)
ETV6, sequence (P41212 whole entry): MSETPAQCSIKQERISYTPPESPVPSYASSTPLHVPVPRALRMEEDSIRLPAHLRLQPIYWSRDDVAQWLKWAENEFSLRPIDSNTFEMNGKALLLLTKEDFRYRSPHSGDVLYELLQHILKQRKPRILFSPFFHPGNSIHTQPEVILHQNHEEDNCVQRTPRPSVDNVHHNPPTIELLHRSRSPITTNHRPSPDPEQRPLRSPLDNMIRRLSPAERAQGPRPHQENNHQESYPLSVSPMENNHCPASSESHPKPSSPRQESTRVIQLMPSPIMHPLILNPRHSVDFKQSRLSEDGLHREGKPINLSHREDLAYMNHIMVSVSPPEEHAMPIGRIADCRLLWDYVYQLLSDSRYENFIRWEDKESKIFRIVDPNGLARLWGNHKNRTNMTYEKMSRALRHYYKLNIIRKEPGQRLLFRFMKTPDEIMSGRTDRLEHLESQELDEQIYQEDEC
How it was run: as §1

Row | Sequence | binding signal [1] | binding signal [2] | binding signal [3] | binding signal [4] | binding signal [5] | binding signal [6] | binding signal [7] | binding signal [8]
1 | TATGCA | 1.25 fold enrichment (6-mer frequency, TF over GST control) | 1.27 fold enrichment (6-mer frequency, TF over GST control) | 1.29 fold enrichment (6-mer frequency, TF over GST control) | 1.36 fold enrichment (6-mer frequency, TF over GST control) | 1.18 fold enrichment (6-mer frequency, TF over GST control) | 1.23 fold enrichment (6-mer frequency, TF over GST control) | 1.33 fold enrichment (6-mer frequency, TF over GST control) | 1.15 fold enrichment (6-mer frequency, TF over GST control)
2 | CCGAAA | 1.22 fold enrichment (6-mer frequency, TF over GST control) | 1.2 fold enrichment (6-mer frequency, TF over GST control) | 1.22 fold enrichment (6-mer frequency, TF over GST control) | 1.17 fold enrichment (6-mer frequency, TF over GST control) | 1.24 fold enrichment (6-mer frequency, TF over GST control) | 1.18 fold enrichment (6-mer frequency, TF over GST control) | 1.19 fold enrichment (6-mer frequency, TF over GST control) | 1.28 fold enrichment (6-mer frequency, TF over GST control)
3 | CCGACT | 1.5 fold enrichment (6-mer frequency, TF over GST control) | 1.6 fold enrichment (6-mer frequency, TF over GST control) | 1.54 fold enrichment (6-mer frequency, TF over GST control) | 1.45 fold enrichment (6-mer frequency, TF over GST control) | 1.32 fold enrichment (6-mer frequency, TF over GST control) | 1.41 fold enrichment (6-mer frequency, TF over GST control) | 1.34 fold enrichment (6-mer frequency, TF over GST control) | 1.51 fold enrichment (6-mer frequency, TF over GST control)
4 | ACGCCC | 1.24 fold enrichment (6-mer frequency, TF over GST control) | 1.17 fold enrichment (6-mer frequency, TF over GST control) | 1.12 fold enrichment (6-mer frequency, TF over GST control) | 1.07 fold enrichment (6-mer frequency, TF over GST control) | 1.03 fold enrichment (6-mer frequency, TF over GST control) | 1.05 fold enrichment (6-mer frequency, TF over GST control) | 1.15 fold enrichment (6-mer frequency, TF over GST control) | 1.13 fold enrichment (6-mer frequency, TF over GST control)
5 | TAACGG | 1.04 fold enrichment (6-mer frequency, TF over GST control) | 1.04 fold enrichment (6-mer frequency, TF over GST control) | 1.1 fold enrichment (6-mer frequency, TF over GST control) | 1.1 fold enrichment (6-mer frequency, TF over GST control) | 1.06 fold enrichment (6-mer frequency, TF over GST control) | 1.07 fold enrichment (6-mer frequency, TF over GST control) | 1.1 fold enrichment (6-mer frequency, TF over GST control) | 1.14 fold enrichment (6-mer frequency, TF over GST control)
6 | GTTACA | 1.24 fold enrichment (6-mer frequency, TF over GST control) | 1.06 fold enrichment (6-mer frequency, TF over GST control) | 1.2 fold enrichment (6-mer frequency, TF over GST control) | 1.21 fold enrichment (6-mer frequency, TF over GST control) | 1.12 fold enrichment (6-mer frequency, TF over GST control) | 1.14 fold enrichment (6-mer frequency, TF over GST control) | 1.09 fold enrichment (6-mer frequency, TF over GST control) | 1.07 fold enrichment (6-mer frequency, TF over GST control)
7 | GTACAA | 1.03 fold enrichment (6-mer frequency, TF over GST control) | 1.09 fold enrichment (6-mer frequency, TF over GST control) | 1.1 fold enrichment (6-mer frequency, TF over GST control) | 1.06 fold enrichment (6-mer frequency, TF over GST control) | 1.12 fold enrichment (6-mer frequency, TF over GST control) | 1.03 fold enrichment (6-mer frequency, TF over GST control) | 1.11 fold enrichment (6-mer frequency, TF over GST control) | 1.15 fold enrichment (6-mer frequency, TF over GST control)
